# Shiga inhibitor: Shiga toxin inhibition. actives 9.2% (n = 290,000). inhibition, % at 38.7 µM. Vero cells, Shiga toxin protein synthesis inhibition reporter; in the data active means inhibition mostly above about 28%, no sharp cut-off; inactive means mostly below about 43%; further: 0% is about no effect
# CHX counter: affects cycloheximide protein synthesis inhibition readout, counter-screen; AID 2314; max response, %; actives 12% (n = 300,000); cell reporter, cycloheximide protein synthesis inhibition counterscreen; in the data active means max response mostly above about 13%, no sharp cut-off; inactive means mostly below about 14%; further: read at 38.3 µM for the half of the compounds with a filed dose; 0% is about no effect
# Pf growth 96h: P. falciparum growth inhibition at 96 hour, primary screen for plastid delayed-death inhibitors; P. falciparum luciferase reporter growth, 96 h; Potency, µM (top dose mostly 28.7 µM), for the others: top-dose activity change, negative = inhibition, most hits filed as inhibitors; actives 6.9% (n = 320,000); further: potency means the concentration at half of the fitted maximal effect; on the % scale 0 is the no-effect control and ±100 the full control effect
#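 P. falciparum expressing integrated firefly luciferase grown in erythrocytes (2% hematocrit, 0.05% parasitemia final) with compounds for 96 hours at 37 C, 5% CO2. Growth inhibition read as loss of luminescence after adding luciferase detection reagent.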
# AMA1-RON2 inh: inhibitors of Plasmodium falciparum AMA1-RON2 interaction | Potency, µM (series often up to 58.2 µM), for the others: at the top dose activity change, negative = inhibition, actives largely listed as inhibitors | actives 0.2% (n = 360,000) | AlphaScreen AMA1-biotinylated RON2 peptide binding;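 further: potency means the concentration at half of the fitted maximal effect; 0% = vehicle wells and -100% = peptide control; nearly all actives have a fitted effect of over 45% in size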
#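 AMA1 (3D7) with his tag at 25 nM final met compounds first, then biotinylated RON2 peptide at 25 nM; detection used donor plus acceptor beads, 10 µg/mL apiece, read by AlphaScreen after 30 min at room temperature.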
# SARS PLP yeast: inhibitors of SARS-CoV papain-like protease in yeast | actives 0.19% (n = 330,000) | S. cerevisiae expressing SARS-CoV PLpro, growth rescue | Potency, µM (series often up to 32.9 µM), for the others: at the top dose activity, positive = growth rescue, hits mostly activators; calls by dose curve; further: potency means the concentration at half of the fitted maximal effect; 0% is about no effect; nearly all actives have a fitted effect of over 55% in size
# Pf growth 48h: inhibits P. falciparum growth in the first generation, 48 h; actives 5.9% (n = 310,000); Potency, µM (doses to about 28.7 µM), without a hit: at the top dose activity change, negative = inhibition, hits mostly inhibitors; P. falciparum luciferase growth in erythrocytes, 48 h; further: potency means the concentration at half of the fitted maximal effect; on the % scale 0 is the no-effect control and ±100 the full control effect
#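 In quantitative HTS format, infected erythrocytes bearing luciferase-reporter parasites were treated for a single generation at 37 C. Luminescence after adding detection reagent served as the growth measure.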
# * = called active by the depositor; i = inactive; ? = inconclusive; . = no result given. Hits are enriched below; roughly 19% of the tested compounds scored in any of these assays. Unless noted, the call rests on the fitted dose curve; in most records, active means well fitted curve in the direction sought with a large enough effect; inconclusive means small, poorly fitted or top-dose-only effect, or another doubt; inactive means no such curve, though single readings can be large; an effect the other way counts as inactive or inconclusive.
SMILES,Shiga inhibitor,CHX counter,Pf growth 96h,AMA1-RON2 inh,SARS PLP yeast,Pf growth 48h
O=C(/C=C\c1ccccc1)Nc1nccs1,58.8*,38.6*,64.5%,-5.5%,-7.1%,96.8%
COC(=O)c1ccc(OCCOc2ccccc2C)cc1,104.9,12.1*,1.31µM*,62.2%,16.6%,13.1%
O=C(NC(=S)Nc1cccc([N+](=O)[O-])c1)c1ccco1,-9.7,6.2,8.28µM*,5.6%,16.8%,56.2%
Cc1ccc(N2CCN(C(=O)C3CCCN(c4ncnc5c4nc4n5CCCCC4)C3)CC2)c(C)c1 (stereo not drawn),-0.7,0.7,14.7µM*,10.5%,-1.2%,?
N#CC1(NC(=O)CSc2nnc(-c3ccccc3F)o2)CCCCC1,.,.,-16.7%,-0.2%,-4.8%,-12.4%
CS(=O)(=O)c1ccc(Cl)c(NC(=O)COC(=O)c2cccc(C#N)c2)c1,6.3,-4.5,8.6%,-3.4%,1.8%,3.0%
CCOC(=O)Cc1nnc(Nc2ccc(C(=O)NC)cc2)c2ccccc12,33.1,5.1,1.4%,-10.7%,0.1%,-7.6%
CC(=O)N[C@@H](Cc1c[nH]c2ccccc12)C(=O)OCC(=O)Nc1ccc2c(c1)OCO2,.,.,.,0.0%,.,.
O=C1CCN(Cc2ccc(Cl)cc2Cl)C(=O)N1,.,.,.,-3.6%,.,.
O=C(O)c1ccccc1N/N=C\c1ccnc2ccccc12,43.1,28.3*,186.4%,-8.0%,0.6%,181.2%
COC(=O)c1sc(-c2ccc(C(C)(C)C)cc2)cc1NC(=O)c1ccccc1C(=O)O,83.8*,44.0*,11.3%,6.2%,-11.2%,8.5%
N=c1oc2ccc([N+](=O)[O-])cc2cc1C(=O)NCc1ccccc1,-3.2,-1.7,-6.0%,2.3%,-3.8%,14.9%
CCCCC(=O)Nc1ccc2c(c1)nc(CCNC(=O)c1ccco1)n2C,15.1,15.5*,-20.7%,10.2%,-1.0%,-1.3%
Cc1ccc(NC(=O)C2C3CCCC2C3c2ccccc2)cc1 (stereo not drawn),-11.2,-2.8,13.4%,16.7%,8.0%,13.7%
COc1ccc(CN(C)C(C)C(=O)Nc2ccc(S(=O)(=O)N3CCCC3)cc2)c(OC)c1OC (stereo not drawn),-17.8,0.1,4.15µM*,.,0.5%,7.38µM*
Nc1nn2cc(-c3ccc(Br)cc3)nc2c2ccccc12,125.1*,61.6*,80.1%,-0.1%,-18.1%,-38.4%
CCn1cc(/C=N\NC(=O)C2(C)CC2(Cl)Cl)c(C)n1 (stereo not drawn),8.6,8.7,-13.0%,12.8%,-4.8%,16.4%
C#CCOCCOCCOCCNc1nc(N2CCN(C(=O)[C@H](CCC(=O)O)n3cc(C(N)CC(C)C)nn3)CC2)nc(N2CCN(C(=O)[C@H](Cc3cc4ccccc4[nH]3)n3cc(C(N)CC(C)C)nn3)CC2)n1 (stereo partly drawn),-12.7,-3.4,44.4%,23.8%,0.4%,27.5%
O=C(COC(=O)c1ccccc1Br)NCc1cccs1,.,.,.,-7.0%,-1.8%,.
COc1ccc(N(CC(=O)NCc2ccccc2OC)S(=O)(=O)c2ccccc2[N+](=O)[O-])c(OC)c1,-6.1,1.4,-3.7%,-6.2%,0.4%,?
CCN(CC)c1ccc(C(=O)OCC(=O)NCC2CCCO2)cc1 (stereo not drawn),-7.6,-2.5,25.7%,-4.7%,-4.6%,.
Cn1c(-n2c(-c3ccco3)nc3ccccc3c2=O)nc2ccccc21,26.7,6.8,40.1%,37.6%,-6.0%,44.3%
CCc1ccc(NC(=O)[C@H](Cc2c[nH]c3ccccc23)NC(=O)[C@@H]2Cc3ccccc3CN2)cc1,28.3*,16.4,?,40.5%,5.7%,?
CCc1nnc(NC(=O)C=C(C)C)s1,39.3*,32.2*,?,-4.2%,-8.3%,162.7%
O=C(O)CCn1c(SCCOc2ccccc2)nc2ccccc21,.,13.9*,11.7µM*,-3.0%,0.7%,16.6%
SMILES,Shiga inhibitor,CHX counter,Pf growth 96h,AMA1-RON2 inh,SARS PLP yeast,Pf growth 48h
COc1cccc(C(=O)NCC(c2cccnc2)N2CCN(c3ccccc3OC)CC2)c1 (stereo not drawn),5.7,-3.3,?,1.2%,1.8%,11.7µM*
Cn1c(C(=O)OC(C(=O)NCc2ccco2)c2ccncc2)cc2sccc21 (stereo not drawn),-16.5,-2.7,13.6%,-12.9%,1.6%,.
Cc1nn(C)c2ncc(C(N)=O)c(Oc3ccc(Cl)cc3)c12,-6.1,-1.5,0.2%,-10.4%,-0.2%,34.4%
O=C(CS(=O)(=O)c1ccccc1)Nc1ccc(Cl)cn1,67.0*,14.1,20.9%,-11.9%,-5.0%,26.3%
COC(CNC(=O)c1cn(C)c2ccc(S(=O)(=O)N(C)C3CCCCC3)cc2c1=O)OC,-5.7,-5.5,?,6.2%,6.7%,-16.1%
Cc1cc(C)nc(SCc2ccc(Cl)cc2)n1,6.6,-3.4,?,-8.5%,-10.7%,3.7%
Cc1ccc(-n2c(SCC(=O)Nc3cccc(S(=O)(=O)NC4=NCCCCC4)c3)nc3ccccc3c2=O)cc1C,-7.6,1.5,?,-6.3%,-3.9%,?

# From PubChem
